# Screening results (PubChem BioAssay)
# A selection: hits, their analogues and other compounds. The true share with any hit is near 28%.
# CYP2C19 inh: blockers of cytochrome P450 2C19 activity – biochemical, luminescence, ADME assay, primary screen; P33261; CYP2C19 Supersomes, luciferin-H EGE luminescence, 30 min; inhibition, % at 5 µM; hit rate 21% among 96,000; AID 778, 2007;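 active = CYP2C19 inhibition above a set limit at 5 µM in the primary screen, cut at about 50% in these data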;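 also: plate controls were negative control wells for no effect and 2.5 mM tranylcypromine positive control for full effect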
# CD11b adhes inh: inhibitors of CD11b/CD18 adhesion to fibrinogen, primary screen, K562 cells, luminescence | Integrin beta-2 (Homo sapiens) + Integrin alpha-M (Homo sapiens), P05107+P11215 | ATPlite luminescence; Mn2+ added to activate the integrin | inhibition, % at 10 µM | hit rate 0.54% among 93,000 | AID 1497, 2009;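 active = primary inhibition of 50% or more at 10 µM, then 40% or more on retest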
# CYP2C19 activ: human CYP2C19 activators, primary screen, biochemical, luminescence; Cytochrome P450 2C19 (Homo sapiens), P33261; 96,000 tested, under 10 active; recombinant CYP2C19, luciferin-H EGE luminescence; hits give high values; 0 = fully inhibited enzyme, 1 = untreated enzyme; activation factor at 5 µM; AID 1025, 2008;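 active = activation factor of at least 2 at 5 µM in the primary screen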;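 also: 0 = wells with 2.5 mM tranylcypromine and 1 = vehicle-only wells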
# Mac1 fbg enh: enhancers of CD11b/CD18 adhesion to fibrinogen, primary screen, K562 cells, luminescence; ATPlite luminescence; activation, % at 10 µM; hit rate 0.07% among 93,000;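 active = 10 µM primary screen giving 50% or more activity, confirmed by 40% or more on retest at that dose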
# CYP2C9 act: human CYP2C9 activators, primary screen, biochemical, luminescence; hit rate 1.4% among 96,000; Cytochrome P450 2C9 (Homo sapiens), P11712; activation factor at 5 µM; recombinant CYP2C9, luciferin-H conversion; hits give high values; factor 1 = untreated enzyme, 0 = blocked;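 active = activation factor of 2 or more for CYP2C9 at a 5 µM dose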;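 also: 0 = sulfaphenazole-blocked wells and 1 = vehicle-only wells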
# Target sequence (P11712 whole entry, looked up): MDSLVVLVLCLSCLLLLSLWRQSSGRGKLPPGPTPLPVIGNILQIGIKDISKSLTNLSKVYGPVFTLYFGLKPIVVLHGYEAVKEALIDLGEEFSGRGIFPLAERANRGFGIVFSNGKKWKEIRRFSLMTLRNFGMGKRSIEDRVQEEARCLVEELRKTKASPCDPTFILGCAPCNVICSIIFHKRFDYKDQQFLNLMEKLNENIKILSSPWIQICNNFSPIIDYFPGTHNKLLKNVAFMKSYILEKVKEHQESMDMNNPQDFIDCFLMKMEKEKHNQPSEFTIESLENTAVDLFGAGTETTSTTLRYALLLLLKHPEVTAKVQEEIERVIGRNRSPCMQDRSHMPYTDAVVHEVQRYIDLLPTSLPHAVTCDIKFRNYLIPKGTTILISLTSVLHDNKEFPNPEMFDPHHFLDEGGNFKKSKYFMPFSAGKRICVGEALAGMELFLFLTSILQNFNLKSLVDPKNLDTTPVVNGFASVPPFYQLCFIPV
# CYP2C9 inh: blockers of cytochrome P450 2C9 activity – biochemical, luminescence, ADME assay, primary screen; P11712; CYP2C9 Supersomes, luciferin-H conversion; inhibition, % at 5 µM; hit rate 20% among 96,000;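 active = blocking of liver enzyme CYP2C9 beyond about 50% at 5 µM, limit read from the data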
# * = called active by the depositor; . = not tested or not shown.
SMILES,CYP2C19 inh,CD11b adhes inh,CYP2C19 activ,Mac1 fbg enh,CYP2C9 act,CYP2C9 inh
COc1cccc(/C=N/NC(=O)C(=O)N2CCCC2)c1OC,-16,-5,1.2,1,1,-3
CCOC(=O)c1ccc(N2CSC3=C(C#N)C(c4cccs4)CC(=O)N3C2)cc1 (stereo unspecified),90*,-9,0.1,3,0.1,94*
CCOC(=O)Cc1csc(NC(=O)C2CCCCC2C(=O)O)n1 (stereo unspecified),-2,-8,1,-1,0.9,12
Cc1nc(SCC(=O)c2ccc(F)cc2)n[nH]1,58*,-8,0.4,0,0.3,71*
CC(=O)N1CCN(c2ccccc2NC(=O)COc2ccc(Cl)cc2Cl)CC1,78*,7,0.2,0,0.5,46
c1coc(-c2nc3c([nH]2)CCc2nonc2-3)c1,-18,1,1.2,0,1.1,-8
Cc1cc(C(F)(F)F)nn1CC(=O)NNC(=S)NCC(C)C,32,-1,0.7,-1,1,0
COc1ccc(C(=O)NC2CCCCCC2)cc1S(=O)(=O)Nc1ccc(Br)cc1,-13,0,1.1,-2,0.9,13
COc1ccccc1NC(CC(=O)c1ccccc1)C(=O)OCC(=O)c1ccc(F)cc1 (stereo unspecified),.,-8,.,1,.,.
Cc1cc(C)c2c(N)c(S(=O)(=O)Cc3ccccc3)sc2n1,99*,-4,0,-1,3*,-197
CCCc1nc(SCc2cccnc2)c2c(=O)n(C)c(=O)n(C)c2n1,100*,1,0,4,0.1,90*
CCCCC(CC)CN1C(=O)/C(=C/c2ccncc2)SC1=S (stereo unspecified),62*,23,0.4,3,0.3,70*
CC(C)c1nc2sc3c(=O)n(N)cnc3c2c2c1COC(C)(C)C2,.,3,.,6,.,.
Nc1c(C(=O)Nc2ccc(Cl)cc2)oc2ccccc12,54*,-15,0.5,-1,0.4,63*
Cc1cccc(N2CCN(C(=O)c3cccc(N4C(=O)C5CC=CC(C)C5C4=O)c3)CC2)c1C (stereo unspecified),28,6,0.7,-3,0.4,59*
CNc1nc(-c2ccc(Cl)cc2)cs1,60*,-3,0.4,1,0.8,25
Cc1ccc(S(=O)(=O)NC2=NCCC2)cc1,7,-6,0.9,-3,1.1,-8
CCOC(=O)c1cc2occc2n1CCCN1C(=O)c2ccccc2C1=O,21,-7,0.8,2,0.1,87*
CC1CCN(CCNC(=O)CN(C)S(=O)(=O)c2cccc3nsnc23)CC1,-12,12,1.1,-4,1,-5
O=C(O)C1C2C=CC(C2)C1C(=O)NCCCn1ccnc1 (stereo unspecified),88*,-3,0.1,2,0.3,67*
CC(=O)c1ccc(N2CCN(C(=O)CCCn3c(=S)[nH]c4cc5c(cc4c3=O)OCO5)CC2)cc1,5,-12,0.9,-2,0.5,48
CC1CCC2(CC1)NC(=O)N(Cc1nc(-c3ccccc3)no1)C2=O (stereo unspecified),33,-10,0.7,-2,1,-2
CCOc1cc(S(=O)(=O)NCc2ccco2)c(OCC)cc1-n1cnnn1,31,0,0.7,3,0.3,69*
Cc1cccc2nc(CSc3nnc4ccccn34)cn12,13,-20,0.9,6,1.1,-10
